GCN5L2 inh: blocks human GCN5L2 histone acetyltransferase. Q92830. Potency, µM (doses to about 58.9 µM), without a hit: at the top dose activity change, negative = inhibition, most hits filed as inhibitors. hit rate 0.21% among 390,000. GCN5L2 HAT assay, ThioGlo1 CoA-SH fluorescence
Target sequence (Q92830 whole entry, looked up): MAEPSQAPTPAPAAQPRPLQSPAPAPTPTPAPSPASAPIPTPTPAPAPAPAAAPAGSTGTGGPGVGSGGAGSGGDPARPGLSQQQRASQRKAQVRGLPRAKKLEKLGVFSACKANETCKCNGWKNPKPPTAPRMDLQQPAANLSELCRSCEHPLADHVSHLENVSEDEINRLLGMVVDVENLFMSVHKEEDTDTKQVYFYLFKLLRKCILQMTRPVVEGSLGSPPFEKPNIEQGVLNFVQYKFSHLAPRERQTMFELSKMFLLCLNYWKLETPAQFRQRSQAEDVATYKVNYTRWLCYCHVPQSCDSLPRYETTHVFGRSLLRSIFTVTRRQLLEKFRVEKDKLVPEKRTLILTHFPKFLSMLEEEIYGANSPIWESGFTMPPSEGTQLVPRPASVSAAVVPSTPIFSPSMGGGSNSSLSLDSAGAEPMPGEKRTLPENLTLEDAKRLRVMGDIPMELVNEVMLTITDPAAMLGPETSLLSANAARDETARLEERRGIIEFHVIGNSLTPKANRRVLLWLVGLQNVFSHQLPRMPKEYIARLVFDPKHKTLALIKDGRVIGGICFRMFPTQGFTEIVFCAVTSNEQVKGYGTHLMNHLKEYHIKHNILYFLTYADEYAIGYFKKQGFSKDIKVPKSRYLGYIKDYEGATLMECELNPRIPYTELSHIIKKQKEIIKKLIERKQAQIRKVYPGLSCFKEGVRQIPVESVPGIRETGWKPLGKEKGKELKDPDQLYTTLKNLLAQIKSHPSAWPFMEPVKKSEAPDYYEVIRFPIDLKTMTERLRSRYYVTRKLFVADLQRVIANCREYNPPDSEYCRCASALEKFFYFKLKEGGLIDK
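Compounds, pin-transferred from DMSO stocks, meet 20nM GCN5L2 for 15 min before the reaction begins with H3(1-25) peptide (75uM) and acetyl-CoA (70uM). Thiol-reactive ThioGlo1 reports CoA release over 20 min at room temperature.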
VDR inhibitor: vitamin D3 receptor (human) inhibition. P11473. VDR-SRC2-3 peptide fluorescence polarization, 2 h. Potency, µM, without a hit: max response, negative = inhibition, most hits filed as inhibitors. hit rate 0.93% among 400,000
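Signal is fluorescence polarization, reporting how far test compounds block the interaction of VDR with the SRC2-3 coregulator peptide after a 2 h room-temperature incubation.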
TDP1 cell CPT: growth inhibition of DT40 Tdp1-/-;hTDP1 cells with camptothecin (screen for TDP1 inhibitors). chicken DT40 Tdp1-/-;hTDP1 cells + 20 nM CPT, ATP luminescence, 48 h. Potency, µM (titrated, usually from 46.2 µM), for the others: at the highest dose activity change, negative = growth inhibition, usual class: inhibitors. hit rate 12% among 420,000; note: nearly all actives have a fitted effect of over 55% in size
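Cell growth measured by CellTiter-Glo luminescence after a minimum 48 h, 37 C compound exposure with 20 nM CPT in Tdp1-knockout DT40 cells stably expressing hTDP1, seeded 400/well; qHTS titration format.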
PLK1 PBD inh: PLK1 (human) polo-box domain binding inhibition; Plk1 PBD binding of FITC phosphopeptide, fluorescence polarization; Potency, µM, inactives show max response, negative = inhibition, hits mostly inhibitors; hit rate 2.8% among 360,000; AID 720504; note: series mostly up to about 57 µM; nearly all actives have a fitted effect of over 65% in size
DT40 TDP1 no CPT: qHTS for Inhibitors of human tyrosyl-DNA phosphodiesterase 1 (TDP1): qHTS in cells in absence of CPT | DT40 Tdp1-/- hTDP1 cells, no CPT, ATP luminescence, 48 h | Potency, µM (series often up to 46.2 µM), without a hit: at the top dose activity change, negative = growth inhibition, usual class: inhibitors | hit rate 15% among 420,000 | AID 686978, 2013; note: nearly all actives have a fitted effect of over 55% in size
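Camptothecin absent (DMSO only). Human TDP1-complemented DT40 knockout cells, 400 cells/well, 37 °C for minimum 48 hr; ATP measured via CellTiter-Glo, 30 min dark incubation, luminescence.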
TDP1 inh: TDP1 (human) enzyme inhibition; hit rate 0.28% among 350,000; AID 485290; recombinant TDP1, AlphaScreen DNA substrate cleavage; Q9NUW8; Potency, µM (doses to about 130 µM), inactives show top-dose activity change, negative = inhibition, hits mostly inhibitors; note: nearly all actives have a fitted effect of over 40% in size
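Signal: AlphaScreen proximity between streptavidin donor and anti-FITC acceptor beads on intact substrate. Reaction: Tdp1 1 nM, substrate 15 nM final, 5 min RT after 15 min compound preincubation.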
* hit, by the source's call; ? = inconclusive; / = no result given; ! = not active in a repeat; [ ] = remark or other dose. An excerpt weighted towards active compounds, which were near 18% of everything screened. Calls come from the whole dose curve; as a rule, active = well fitted curve in the direction sought with a large enough effect; inconclusive = small, poorly fitted or top-dose-only effect, or another doubt; inactive = no such curve, though single readings can be large; an effect the other way counts as inactive or inconclusive. % is set by controls: 0 for no effect and ±100 for the full control effect; potency is the fitted concentration of half-maximal effect.

SMILES	GCN5L2 inh	VDR inhibitor	TDP1 cell CPT	PLK1 PBD inh	DT40 TDP1 no CPT	TDP1 inh
CN(C)c1ccc(C=c2c3ccccc3n3c2c2ccccc2[n+]3C)cc1	/	-93%	1.2µM*	24µM*	1.5µM*	/
COc1ccccc1N1CCN(C(CNS(=O)(=O)c2ccc(C)cc2)c2cccnc2)CC1 (configuration not stated)	-1%	-1%	?	-8%	7.3µM*	4%
CC(C)c1cccc(-c2ccc3c(c2)S(=O)(=O)c2cccc(C(=O)NCc4ccco4)c2C3=O)c1	?	-18%	?	42µM*	?	45µM*
Cc1ccc(S(=O)(=O)N2CCCC2)cc1C(=O)Nc1ccc(-n2cnnn2)cc1	4%	14%	?	0%	-29%	1%[56.1 µM]
COc1cc(C(=O)O[C@H]2C/C(C)=C/CC[C@]3(C)O[C@@H]3C(O)C2C(C)C)cc(OC)c1OC (some centres not stated)	-19%	-15%	?	-3%	?	/
COc1cc2[nH]c(C(=O)Nc3ccc4c(c3)OCCO4)cc2c(OC)c1OC	-9%	-4%	16µM*	-3%	?	7%
O=C1CCCC2=C1C1(CCC1)N=C(Nc1nc3ccccc3o1)N2	/	/	/	/	/	1%
C=CCNc1nc2cc(-c3ccccc3C)sc2c(=O)n1C	/	/	15µM*	-1%	10µM*	/
Clc1ccccc1-c1cncnc1NCc1cccs1	-17%	?	-7%	/	-3%	/
CN(C)c1ccc(/C=C/c2ccncc2)cc1	-3%	-14%	-2%	-15%	26µM*!	2%
CC1(C(=O)NCC2CCCCC2)CCN1C(=O)Cc1ccc(-c2ccccc2)cc1 (configuration not stated)	/	/	?	-1%	23µM*	/
CC1CCc2ccccc2N1CC(=O)Nc1cccc(S(=O)(=O)N2CCCC2)c1 (configuration not stated)	-11%	28%	16µM*	3%	18µM*	3%
Cc1nnc(NC(=O)CSCc2cc(=O)c3ccccc3[nH]2)s1	-5%	12%	-3%	/	-1%	40µM*
CCc1nnc(NC(=O)CSc2nc(C)cs2)s1	-9%	-6%	?	-15%	-13%	/
O=C1[C@@H]2Cc3c([nH]c4ccccc34)C(c3ccccc3)N2C(=O)CN1C1CC1 (some centres not stated)	7%	7%	?	-13%	?	/
O=C(CNCCO)N1CCc2ccccc21	0%	-5%	1%	-5%	7%	2%
COC(=O)C(=Cc1cc(Br)c(OC)c(Br)c1)C(=O)OC	/	8.9µM*	/	/	/	6%
CC(C)(C)OC(=O)NCCCCCNC(=O)c1[nH]cnc1C(=O)Nc1ccccc1	0%	-17%	?	5%	15µM*	0%
COc1cc2c(cc1OC)C(COc1ccc3c(C)cc(=O)oc3c1)N(C(=O)c1ccccc1F)CC2 (configuration not stated)	-6%	-3%	?	/	21µM*	3%
CCOc1cc(/C=N/NC(=O)c2nn(C)cc2Br)ccc1OCc1ccccc1Cl	-11%	-19%	21µM*	-6%	16µM*	0%
CCOc1ccc(OCC)c(NC(=O)CCc2nc3cccnc3n2Cc2cccs2)c1	-5%	-8%	?	/	16µM*	6%
CN(C)S(=O)(=O)c1cccc(NC(=O)CCCSc2ccccc2)c1	-11%	-23%	?	-2%	?	5%
COc1nnc(-c2ccc(N3CCCCC3)c(N)c2)c2ccccc12	/	-1%	7.3µM*	0%	8.2µM*	/
COc1ccc(CNC(=O)COC(=O)c2ccc(Br)o2)cc1	1%	-2%	-6%	-7%	-8%	1%
O=C(NC(CC1CCCCC1)C(=O)O)c1ccccc1 (configuration not stated)	-6%	-15%	-13%	?	8%	2%
SMILES	GCN5L2 inh	VDR inhibitor	TDP1 cell CPT	PLK1 PBD inh	DT40 TDP1 no CPT	TDP1 inh
CCCn1c(=O)c(C(=O)Nc2cccc(C)c2)c(O)c2ccccc21	-3%	-7%	?	-15%	?	/
Cc1sc(-n2c(C)cc(/C=N/n3cnnc3)c2C)c(C#N)c1C	-8%	?	16µM*	17µM*	21µM*	5%
COc1cccc(-c2nc(S(=O)(=O)c3ccc(Cl)cc3)c(NCc3ccccc3)o2)c1	-23%	2%	?	/	?	3%
Cc1ccc(C(=O)NCCNc2ccc([N+](=O)[O-])cc2C(F)(F)F)cc1	-10%	18%	18µM*	-12%	18µM*	0%
CCOc1cc2c(cc1/C=C/c1noc(C)c1[N+](=O)[O-])OC(C)C2 (configuration not stated)	0%	-8%	-28%	40%	0%	8%
O=C(COc1nsnc1N1CCOCC1)Nc1cccc(Cl)c1	?	-5%	-5%	-7%	-12%	8%
CN(C)c1ccc(C=c2c3cc(O)ccc3n3c2cc(-c2ccccc2)[n+]3C)cc1	/	-26%	7.3µM*	?	?	/
CCCC[C@H]1CCCO[C@@](C(=O)NCc2ccc(C)o2)(C(F)(F)F)C1	/	?	/	/	/	5%
Cc1noc(C)c1C(=O)N1CCC[C@@]2(CCN(Cc3ccccc3)C2)C1	-2%	1%	6%	/	-5%	/
O=[N+]([O-])c1cc(C(F)(F)F)cc([N+](=O)[O-])c1NCCNC(=S)Nc1cccc(F)c1	-10%	-23%	?	-1%	26µM*	3%
